Records with an inconclusive call do not appear. Calls of active or inactive are those of the source. Calls follow the shape of the dose curve; as a rule, active = well fitted inhibition curve with a large enough effect; inconclusive = small, poorly fitted or top-dose-only effect; inactive = flat fitted curve, though single readings scatter.
Tests used:
Test in all cases: Cytotoxic Profiling of Annotated Libraries Using Quantitative High-Throughput Screening (AID 1296008); also: nearly all actives have a fitted effect of over 60% in size
Conditions in all cases: Five cell lines viability, CellTiter-Glo ATP luminescence, 48-72 h; max response: active compounds read low
CRL-7250 = normal cell line; tested on: CRL-7250
Summary of the method: (§1)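 Cells exposed to compounds for 48 or 72 hr at 37 degrees Celsius. Viability read as ATP-coupled luminescence with CellTiter-Glo after 10 min at room temperature.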

HEK293 = tested on: HEK293
Summary of the method: as §1

HaCat = tested on: HaCat
Summary of the method: as §1

KB-3-1 = tested on: KB-3-1
Summary of the method: as §1

NIH3T3 = tested on: NIH3T3
Summary of the method: as §1

Measured: max response
% is scaled to controls: 0 for no effect and ±100 for the full control effect.

C=C1[C@H]2CCC3[C@]4(C)CCC[C@@](C)(C(=O)O)C4CC[C@]3(C2)[C@H]1OC(C)=O (stereo not given in full)
inactive: CRL-7250 -1.83% | HEK293 3.77% | HaCat | KB-3-1 | NIH3T3

COC(=O)C1=CO[C@@H](O[C@@H]2O[C@H](CO)[C@@H](O)[C@H](O)[C@H]2O)[C@H]2[C@@H]1C=C[C@]21C=C([C@H](C)OC(=O)/C=C/c2ccc(O[C@@H]3O[C@H](CO)[C@@H](O)[C@H](O)[C@H]3O)cc2)C(=O)O1
inactive: CRL-7250 -2.8% | HEK293 4.82% | HaCat | KB-3-1 9.99% | NIH3T3

O=C(/C=C/c1ccccc1)O[C@@H]1[C@@H](CO)O[C@@](CO)(O[C@H]2O[C@H](CO)[C@@H](O)[C@H](O)[C@H]2O)[C@H]1O
inactive: CRL-7250 | HEK293 0.967% | HaCat | KB-3-1 -2.31% | NIH3T3 2.88%

C=CC1(C)CC2CCC3C(C)(C(=O)O)CCCC3(C)C2=CC1=O (stereo not given)
inactive: CRL-7250 | HEK293 -0.432% | HaCat | KB-3-1 | NIH3T3 -4.63%

COc1cc(C(O)C2COC(c3ccc(OC4OC(CO)C(O)C(O)C4O)c(OC)c3)C2CO)ccc1O (stereo not given)
inactive: CRL-7250 -6.83% | HEK293 -1.12% | HaCat | KB-3-1 8.83% | NIH3T3 -19.8%

C=C(C(=O)O)C1CC(O)C2(C)CCCC(C)(O)C2C1 (stereo not given)
inactive: CRL-7250 | HEK293 -8.07% | HaCat -11.8% | KB-3-1 0.961% | NIH3T3

CC(=O)N[C@H](Cc1c[nH]c2ccccc12)C(=O)OCc1cc(C(F)(F)F)cc(C(F)(F)F)c1
inactive: CRL-7250 -4.46% | HEK293 -2.25% | HaCat | KB-3-1 | NIH3T3

CC1(C)C2CC[C@@]34CC(CC[C@H]3[C@]2(C)CC[C@@H]1O[C@@H]1O[C@H](CO)[C@@H](O)[C@H](O)[C@H]1O)[C@](C)(O)C4 (stereo not given in full)
inactive: CRL-7250 -8.76% | HEK293 0.264% | HaCat | KB-3-1 8.52% | NIH3T3

Cc1c(C)c(NCC(=O)N(C)C2CCN(Cc3ccc(C(N)=O)cc3)CC2)c(C)c(C)c1N
inactive: CRL-7250 | HEK293 -11.3% | HaCat | KB-3-1 -3.8% | NIH3T3 2.96%

CC12CC(O)C(O)C=C1c1cc(O)cc(O)c1C(=O)O2 (stereo not given)
inactive: CRL-7250 -7.12% | HEK293 -7.31% | HaCat | KB-3-1 | NIH3T3

C=C(CO)C(=O)O[C@H]1C[C@@]23O[C@@H]2CC/C(=C/[C@H]2OC(=O)C(=C)[C@H]12)CO[C@H]3O
inactive: CRL-7250 | HEK293 -24.8% | HaCat | KB-3-1 | NIH3T3 2.84%

CC1(C)CC[C@]2(C(=O)O)[C@H](O)C[C@]3(C)C(=CCC4[C@@]5(C)CC[C@H](O[C@@H]6OC[C@@H](O)[C@H](O)[C@H]6O)[C@@](C)(C(=O)O)C5CC[C@]43C)[C@@H]2C1 (stereo not given in full)
inactive: CRL-7250 -5.63% | HEK293 0.0666% | HaCat | KB-3-1 9.63% | NIH3T3 0.796%

CC1=C2C[C@H]3OC(=O)[C@H](O)[C@@]4(O)[C@@H](C)[C@@H](O)[C@H](O)C([C@@]2(C)[C@H](O)[C@@H](O)C1)[C@@]34C (stereo not given in full)
inactive: CRL-7250 -2.09% | HEK293 -1.6% | HaCat | KB-3-1 9.81% | NIH3T3 2.2%

CC1=CCC[C@@H]2[C@@](C)(CCc3ccoc3)[C@H](C(=O)O)CC[C@@]12C
inactive: CRL-7250 -0.266% | HEK293 -0.612% | HaCat | KB-3-1 -0.465% | NIH3T3 -9.18%

CC(C)(OC1OC(CO)C(O)C(O)C1O)C1CCC(O)(CO)C2CC(=O)C(C)(O)C2C1 (stereo not given)
inactive: CRL-7250 | HEK293 -8.37% | HaCat 0.066% | KB-3-1 2.59% | NIH3T3

CC(=O)OC1C(CO)OC(O[C@H]2[C@H](OC(=O)[C@]34CCC(C)(C)C[C@H]3C3=CCC5[C@@]6(C)CC[C@H](O[C@@H]7O[C@H](C(=O)O)[C@@H](O)[C@H](O[C@@H]8OC[C@@H](O)[C@H](O)[C@H]8O)[C@H]7O[C@@H]7O[C@H](CO)[C@H](O)[C@H](O)[C@H]7O)[C@@](C)(C=O)C6CC[C@@]5(C)[C@]3(C)C[C@H]4O)O[C@H](C)[C@H](OC3OC(C)C(OC4OCC(O)C(O)C4O)C(O)C3O)[C@@H]2O)C(O)C1O (stereo not given in full)
inactive: CRL-7250 -0.582% | HEK293 -1.35% | HaCat | KB-3-1 | NIH3T3

From PubChem BioAssay (NCATS)
